# Results taken from PubChem BioAssay (EPA / NIEHS).
# Records with an inconclusive call do not appear. More than one record can exist for a structure, and the calls need not agree. Calls of active or inactive are those of the source. Rule for the calls, unless noted: active = hit-call score of the fitted dose curve at least 0.9, where 1 is the maximum; inconclusive = response in the unintended direction; inactive = score below 0.9.
# Key:
# [1] = read-out: Cytochrome P450 3A4 (Homo sapiens) (UniProt P08684); assay: CLD_CYP3A4_24hr: CellzDirect (CLD) Gene Expression Assay for xenobiotic metabolism (CYP3A4) at 24 hours (AID 2283689)
# Outline: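 CYP3A4 mRNA induction read by quantitative nuclease protection (chemiluminescence) 24 hr after dosing. Cultured human hepatocytes (two donor preparations) treated daily, vehicle 0.2% DMSO; phase-contrast morphology annotates cytotoxicity.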
# [2] = read-out: alkyl and aryl transferase (GSTA2), GSTA2 (gene 2939); assay: CLD_GSTA2_24hr: CellzDirect (CLD) Gene Expression Assay for alkyl and aryl transferase (GSTA2) at 24 hours (AID 2283693)
# Outline: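 GSTA2 transcript levels were quantified by quantitative nuclease protection assay in primary human hepatocytes 24 h after daily dosing with fresh solutions at multiple concentrations; 0.2% DMSO vehicle as baseline, cytotoxicity flagged morphologically.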
# [3] = read-out: sulfotransferase (SULT2A), SULT2A1 (gene 6822); assay: CLD_SULT2A_24hr: CellzDirect (CLD) Gene Expression Assay for sulfotransferase (SULT2A) at 24 hours (AID 2283694);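 for AC50: potency for increased SULT2A1 mRNA level as induction over DMSO baseline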
# Outline: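 mRNA is measured by qNPA: probe hybridisation, S1 nuclease digestion, chemiluminescence, in lysates from human primary hepatocytes harvested 24 h after daily dosing. Vehicle was 0.2% DMSO. Phase-contrast microscopy flagged cytotoxicity (yes/no).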
# [4] = read-out: Cytochrome P450 2B6 (Homo sapiens) (UniProt P20813); assay: CLD_CYP2B6_48hr: CellzDirect (CLD) Gene Expression Assay for xenobiotic metabolism (CYP2B6) at 48 hours (AID 2283699);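 note: actives raise transcript level above DMSO so potency reflects induction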
# Outline: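 CYP2B6 transcript induction, read by quantitative nuclease protection (S1 digestion, chemiluminescent detection) 48 h after dosing, is fitted upward against 0.2% DMSO. Cultured human liver primary cells, two donor preparations, received fresh chemical daily over multiple concentrations.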
# [5] = read-out: xenobiotic metabolism (CYP1A2), CYP1A2 (gene 1544); assay: CLD_CYP1A2_48hr: CellzDirect (CLD) Gene Expression Assay for xenobiotic metabolism (CYP1A2) at 48 hours (AID 2283703)
# Outline: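 Cytotoxicity was flagged yes/no from morphology, while CYP1A2 transcript induction was detected by qNPA chemiluminescence after a 48-hour exposure. Human primary hepatocyte cultures from separate donors received fresh dosing solutions daily over two days, with 0.2% DMSO as vehicle and baseline.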
# [6] = read-out: Broad substrate specificity ATP-binding cassette transporter ABCG2 (Homo sapiens) (UniProt Q9UNQ0); assay: CLD_ABCG2_48hr: CellzDirect (CLD) Gene Expression Assay for ABC Transporter (ABCG2) at 48 hours (AID 2283704);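 for AC50: potency for induction of ABCG2 mRNA above the DMSO baseline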
# Outline: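 ABCG2 transcript measured at 48 h by quantitative nuclease protection (chemiluminescent) and fitted for increase relative to 0.2% DMSO. Hepatocyte cultures from separate donors got fresh compound daily over two days; morphology annotated cytotoxicity.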
# [7] = read-out: organic anion transporter (SLCO1B1), SLCO1B1 (gene 10599); assay: CLD_SLCO1B1_48hr: CellzDirect (CLD) Gene Expression Assay for organic anion transporter (SLCO1B1) at 48 hours (AID 2283707)
# Outline: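 SLCO1B1 transcript quantified by qNPA with chemiluminescent readout after 48 h of once-daily chemical exposure. Cultured human primary hepatocytes came from two donors, with 0.2% DMSO vehicle; positive-direction fitting against DMSO, cytotoxicity flagged by morphology.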
# [8] = CEETOX_H295R_MTT_cell_viability: Viability Assessment in the CeeTox HT-H295R MTT Assay (AID 2283718; active = hit-call score of the fitted dose curve at least 0.9, where 1 is the maximum; inactive = score below 0.9)
# Outline: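 Human H295R adrenal cells, prestimulated 48 h with 10 uM forskolin, were exposed 48 h to chemicals in 0.1% DMSO. Viability was measured in the same wells by MTT (0.5 mg/ml, 4 h, 37 C), absorbance 570/650 nm, as percent of controls.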
# [9] = Tanguay_ZF_120hpf_ActivityScore_legacy: (Legacy) Oregon State University Tanguay Lab 120 Hour Post-fertilization zebrafish Assay Score for Activity (AID 2283742);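 for AC50: dechorionated Tropical 5D wild-type zebrafish embryos held singly per well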
# Outline: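 Dechorionated 5D embryos, one per well, static exposure 6–120 hpf, 28C, sealed and dark; final DMSO 0.64% (vol/vol). Brightfield binary scoring of mortality plus 18 endpoints; gain-of-signal fit versus DMSO baseline.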
# [10] = read-out: ABC Transporter (ABCB1), ABCB1 (gene 5243); assay: CLD_ABCB1_48hr: CellzDirect (CLD) Gene Expression Assay for ABC Transporter (ABCB1) at 48 hours (AID 2283695)
# Outline: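 ABCB1 mRNA was measured by quantitative nuclease protection assay (chemiluminescence) 48 h after dosing. Human hepatocyte cultures from two separate donors received fresh dosing solutions daily for two days, with 0.2% DMSO as vehicle. Positive-direction fit against DMSO.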
# [11] = read-out: xenobiotic metabolism (CYP1A1), CYP1A1 (gene 1543); assay: CLD_CYP1A1_48hr: CellzDirect (CLD) Gene Expression Assay for xenobiotic metabolism (CYP1A1) at 48 hours (AID 2283705)
# Outline: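 CYP1A1 transcript measured by quantitative nuclease protection (chemiluminescent) 48 h after two daily treatments of human hepatocyte cultures, versus 0.2% DMSO. Morphology-based cytotoxicity flags accompany data; two donor preparations used.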
# [12] = read-out: glucuronosyltransferase (UGT1A1), UGT1A1 (gene 54658); assay: CLD_UGT1A1_48hr: CellzDirect (CLD) Gene Expression Assay for glucuronosyltransferase (UGT1A1) at 48 hours (AID 2283709);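 note: actives increase expression relative to DMSO so potency refers to induction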
# Outline: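 Quantitative nuclease protection assay (chemiluminescent) for UGT1A1 mRNA at 48 h in human hepatocyte cultures from two donors, redosed daily with fresh solutions. Induction fitted relative to 0.2% DMSO; phase-contrast morphology annotated cytotoxicity.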
# [13] = read-out: glucuronosyltransferase (UGT1A1), UGT1A1 (gene 54658); assay: CLD_UGT1A1_24hr: CellzDirect (CLD) Gene Expression Assay for glucuronosyltransferase (UGT1A1) at 24 hours (AID 2283696)
# Outline: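 UGT1A1 transcript induction was measured by quantitative nuclease protection assay (chemiluminescence) in human hepatocyte cultures 24 h after daily fresh dosing, with 0.2% DMSO as vehicle and baseline.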
# [14] = read-out: Cytochrome P450 3A4 (Homo sapiens) (UniProt P08684); assay: CLD_CYP3A4_48hr: CellzDirect (CLD) Gene Expression Assay for xenobiotic metabolism (CYP3A4) at 48 hours (AID 2283698)
# Outline: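 CYP3A4 induction read by qNPA chemiluminescence after 48 h, with fresh dosing solutions on consecutive days, in cultured human hepatocytes (two donors). Vehicle 0.2% DMSO as baseline; microscopy-based cytotoxicity annotated yes/no alongside data.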
# [15] = read-out: sulfotransferase (SULT2A), SULT2A1 (gene 6822); assay: CLD_SULT2A_48hr: CellzDirect (CLD) Gene Expression Assay for sulfotransferase (SULT2A) at 48 hours (AID 2283710);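 note: hits raise SULT2A1 transcript above the 0.2% DMSO vehicle baseline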
# Outline: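 SULT2A1 transcript measured by qNPA chemiluminescence in human primary hepatocyte cultures after 48 h, with fresh dosing solutions on two consecutive days; gain-of-signal fitting against 0.2% DMSO vehicle; cytotoxicity annotated from phase-contrast morphology.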
# [16] = STM_H9_OrnithineISnorm_perc: Stemina devTOX quickPredict H9 human embryonic stem cell (hESC)-based Assay for Ornithine (ORN) Metabolite Biomarker, Normalized (AID 2283712; active = hit-call score of the fitted dose curve at least 0.9, where 1 is the maximum; inactive = score below 0.9;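 note: ornithine released into spent medium during last day measured by mass spectrometry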)
# Outline: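 Metabolite endpoint from spent media of pluripotent H9 cells treated 72 h with daily re-feeding; ornithine measured by UPLC-HRMS against its 13C spike-in and referenced to the median 0.1% DMSO vehicle response.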
# [17] = STM_H9_CystineISnorm_perc: Stemina devTOX quickPredict H9 human embryonic stem cell (hESC)-based Assay for Cystine (CYSS) Metabolite Biomarker, Normalized (AID 2283713; active = hit-call score of the fitted dose curve at least 0.9, where 1 is the maximum; inactive = score below 0.9)
# Outline: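 Normalized cystine level in conditioned medium from the final 24h of a 72h treatment of pluripotent H9 cells (daily media and compound renewal). Quantified by UPLC-HRMS with C13-labeled internal standard; scaled to median of 0.1% DMSO vehicle wells.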
# [18] = STM_H9_OrnCyssISnorm_ratio: Stemina devTOX quickPredict H9 human embryonic stem cell (hESC)-based Assay for Ornithine (ORN):Cystine (CYSS) Ratio (AID 2283714)
# Outline: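 UPLC-HRMS of spent media: ORN/CYSS ratio of internal-standard-normalized percentages, DMSO (0.1%) baseline. Pluripotent H9 hESCs, 72h exposure, daily re-dosing with fresh media; last 24h media collected.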
# [19] = read-out: alkyl and aryl transferase (GSTA2), GSTA2 (gene 2939); assay: CLD_GSTA2_48hr: CellzDirect (CLD) Gene Expression Assay for alkyl and aryl transferase (GSTA2) at 48 hours (AID 2283708);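 note: active means mRNA induction above DMSO vehicle baseline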
# Outline: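 GSTA2 mRNA quantified by qNPA chemiluminescence in human primary hepatocyte lysates after 48 h of daily fresh chemical dosing. Increases fitted against 0.2% DMSO vehicle baseline; cytotoxicity from morphology annotated yes/no.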
# Cytochrome P450 3A4 (Homo sapiens), sequence (P08684 whole entry, looked up): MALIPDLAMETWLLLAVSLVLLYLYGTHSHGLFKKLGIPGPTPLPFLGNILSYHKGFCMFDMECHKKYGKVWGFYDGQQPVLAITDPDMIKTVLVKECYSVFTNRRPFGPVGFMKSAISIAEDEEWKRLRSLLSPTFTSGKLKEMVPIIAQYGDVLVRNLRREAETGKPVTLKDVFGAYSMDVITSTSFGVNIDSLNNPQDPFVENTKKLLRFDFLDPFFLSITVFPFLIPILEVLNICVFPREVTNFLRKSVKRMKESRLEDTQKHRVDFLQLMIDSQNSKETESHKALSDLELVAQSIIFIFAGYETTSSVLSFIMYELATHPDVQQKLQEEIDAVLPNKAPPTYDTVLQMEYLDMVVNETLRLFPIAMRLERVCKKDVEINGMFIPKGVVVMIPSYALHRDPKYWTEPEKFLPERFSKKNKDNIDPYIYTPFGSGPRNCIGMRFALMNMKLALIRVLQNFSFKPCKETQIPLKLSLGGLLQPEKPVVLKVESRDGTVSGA
# Broad substrate specificity ATP-binding cassette transporter ABCG2 (Homo sapiens), sequence (Q9UNQ0 whole entry, looked up): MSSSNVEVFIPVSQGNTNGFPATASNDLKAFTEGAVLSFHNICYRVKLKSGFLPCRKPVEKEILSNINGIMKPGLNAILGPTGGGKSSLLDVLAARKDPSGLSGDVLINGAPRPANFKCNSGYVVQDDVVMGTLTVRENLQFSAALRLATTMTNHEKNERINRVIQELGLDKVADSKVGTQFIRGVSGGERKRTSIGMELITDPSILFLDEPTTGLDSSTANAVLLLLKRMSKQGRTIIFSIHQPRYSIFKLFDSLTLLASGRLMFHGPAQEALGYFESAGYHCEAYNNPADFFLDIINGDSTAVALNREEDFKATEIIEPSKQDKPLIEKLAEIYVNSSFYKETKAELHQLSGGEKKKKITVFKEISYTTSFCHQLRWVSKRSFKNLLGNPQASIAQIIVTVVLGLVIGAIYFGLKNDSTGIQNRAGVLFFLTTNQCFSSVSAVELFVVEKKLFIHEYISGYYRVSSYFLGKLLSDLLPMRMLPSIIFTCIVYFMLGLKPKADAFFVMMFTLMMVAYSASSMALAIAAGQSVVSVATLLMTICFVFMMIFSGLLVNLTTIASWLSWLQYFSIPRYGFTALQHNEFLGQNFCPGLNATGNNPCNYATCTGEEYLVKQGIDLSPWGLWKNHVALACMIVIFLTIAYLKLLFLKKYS
compound,measurement,setting,value
CCCSP(=O)(OCC)SCCC,outcome,[1],inactive
same,outcome,[2],inactive
same,outcome,[3],inactive
same,AC50,[4],3.82 µM (active)
same,outcome,[5],inactive
same,outcome,[6],inactive
same,outcome,[7],inactive
same,outcome,[8],inactive
same,outcome,[9],inactive
CCc1cccc(CC)c1N(COC)C(=O)CCl,outcome,[3],inactive
same,outcome,[10],inactive
same,AC50,[4],3.01 µM (active)
same,outcome,[5],inactive
same,outcome,[6],inactive
same,AC50,[11],1.89 µM (active)
same,outcome,[7],inactive
same,outcome,[12],inactive
same,AC50,[9],27.6 µM (active)
COP(=O)(OC)SCn1c(=O)oc2cc(Cl)cnc21,outcome,[1],inactive
same,outcome,[3],inactive
same,outcome,[13],inactive
same,outcome,[14],inactive
same,outcome,[5],inactive
same,outcome,[6],inactive
same,outcome,[15],inactive
same,outcome,[9],inactive
CN(C)[C@@H]1C(=O)C(C(N)=O)=C(O)[C@@]2(O)C(=O)C3=C(O)c4c(O)cccc4[C@@](C)(O)[C@H]3[C@H](O)[C@@H]12,outcome,[1],inactive
same,outcome,[3],inactive
same,outcome,[4],inactive
same,outcome,[5],inactive
same,outcome,[11],inactive
same,outcome,[7],inactive
same,AC50,[16],50 µM (active)
same,outcome,[16],inactive
same,AC50,[17],11.6 µM (active)
same,outcome,[17],inactive
same,outcome,[18],inactive
same,outcome,[8],inactive
same,outcome,[9],inactive
Nc1nc(N)nc(NC2CC2)n1,outcome,[1],inactive
same,outcome,[3],inactive
same,outcome,[8],inactive
same,outcome,[9],inactive
CCOP(=S)(OCC)Oc1ccc2c(C)c(Cl)c(=O)oc2c1,outcome,[2],inactive
same,outcome,[3],inactive
same,AC50,[4],1.01 µM (active)
same,AC50,[5],0.414 µM (active)
same,outcome,[6],inactive
same,outcome,[12],inactive
same,outcome,[15],inactive
same,AC50,[16],50 µM (active)
same,outcome,[17],inactive
same,outcome,[18],inactive
same,outcome,[8],inactive
same,outcome,[9],inactive
CSC1=N[C@@](C)(c2ccccc2)C(=O)N1Nc1ccccc1,outcome,[3],inactive
same,outcome,[10],inactive
same,outcome,[13],inactive
same,outcome,[14],inactive
same,AC50,[4],1.16 µM (active)
same,outcome,[6],inactive
same,outcome,[12],inactive
same,AC50,[17],30.1 µM (active)
same,AC50,[18],29.9 µM (active)
same,AC50,[9],37.6 µM (active)
CCc1cccc(C)c1N(C(=O)CCl)C(C)COC (stereo not drawn),outcome,[3],inactive
same,outcome,[13],inactive
same,AC50,[4],0.969 µM (active)
same,outcome,[5],inactive
same,outcome,[6],inactive
same,AC50,[11],20 µM (active)
same,outcome,[12],inactive
same,outcome,[8],inactive
same,outcome,[9],inactive
CON=C(C(=O)OC)c1ccccc1CON=C(C)c1cccc(C(F)(F)F)c1,outcome,[3],inactive
same,outcome,[13],inactive
same,AC50,[14],13.1 µM (active)
same,outcome,[4],inactive
same,outcome,[5],inactive
same,outcome,[6],inactive
same,outcome,[16],inactive
same,outcome,[17],inactive
same,outcome,[9],inactive
Cc1nn(-c2cc(NS(C)(=O)=O)c(Cl)cc2Cl)c(=O)n1C(F)F,outcome,[3],inactive
same,outcome,[10],inactive
same,outcome,[13],inactive
same,AC50,[4],6.7 µM (active)
same,outcome,[5],inactive
same,outcome,[7],inactive
same,AC50,[16],0.114 µM (active)
same,outcome,[17],inactive
same,outcome,[9],inactive
CCOP(=S)(OCC)OC(Cl)C(Cl)(Cl)Cl (stereo not drawn),outcome,[3],inactive
same,outcome,[13],inactive
same,AC50,[4],0.0135 µM (active)
same,AC50,[5],9.25 µM (active)
same,outcome,[6],inactive
same,outcome,[9],inactive
C[Si](Cn1cncn1)(c1ccc(F)cc1)c1ccc(F)cc1,AC50,[1],1.89 µM (active)
same,AC50,[3],20 µM (active)
same,AC50,[4],0.051 µM (active)
same,AC50,[5],1.89 µM (active)
same,AC50,[6],31.6 µM (active)
same,AC50,[16],76.6 µM (active)
same,AC50,[17],30.2 µM (active)
same,AC50,[18],50.7 µM (active)
same,outcome,[8],inactive
same,AC50,[9],35.9 µM (active)
CC1(C(=O)Nc2ccc(O)c(Cl)c2Cl)CCCCC1,outcome,[3],inactive
same,outcome,[10],inactive
same,outcome,[6],inactive
same,outcome,[19],inactive
same,outcome,[12],inactive
same,outcome,[8],inactive
same,outcome,[9],inactive
CSc1nnc(C(C)(C)C)c(=O)n1N,AC50,[1],4.88 µM (active)
same,outcome,[3],inactive
same,outcome,[13],inactive
same,AC50,[4],20 µM (active)
same,AC50,[5],2.97 µM (active)
same,outcome,[12],inactive
same,AC50,[16],0.0961 µM (active)
same,outcome,[17],inactive
same,outcome,[8],inactive
CCOP(=S)(Oc1cnc(C(C)(C)C)nc1)OC(C)C (stereo not drawn),AC50,[1],0.464 µM (active)
same,outcome,[3],inactive
same,AC50,[4],0.427 µM (active)
same,AC50,[5],2.68 µM (active)
same,outcome,[6],inactive
same,AC50,[19],20 µM (active)
same,outcome,[9],inactive
CC(C)N(C(=O)SCC(Cl)=C(Cl)Cl)C(C)C,AC50,[1],20 µM (active)
same,outcome,[10],inactive
same,AC50,[4],3.91 µM (active)
same,outcome,[5],inactive
same,AC50,[17],12.4 µM (active)
same,AC50,[18],12.2 µM (active)
same,outcome,[9],inactive
